The results in this text go back to PubChem BioAssay (NCI).

About 83,000 compounds went through this panel and 20% of them were active in at least one assay; those are over-represented in the sample as a whole.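 Activity criterion: percent growth below 10, measured after cells in 96-well plates were exposed to a single compound concentration for 48 hours.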 Unmarked numbers belong to inactive results. The source made the active and inactive calls.

Some test systems named below: HCT-15 colon; HT29 colon; SNB-75 CNS; SNB-19 CNS; U251 CNS; PC-3 prostate; SK-MEL-5 melanoma; UACC-62 melanoma; LOX IMVI melanoma; SK-MEL-28 melanoma.
What all share (test): NCI-60 one-dose screen, 48 h (100 = growth as untreated, 0 = no growth, -100 = all killed)
Conditions in all cases: 10 µM unless noted

In the case of `C[C@@H]1C(=O)N(C[C@H](Cc2ccccc2)N(Cc2ccccc2)Cc2ccccc2)[C@]1(Cc1ccccc1)C(=O)OC(C)(C)C`, the growth in the assay with HCT-15 colon is 70.9%; in the assay on HT29 colon it was 46.4%; with SNB-75 CNS, 71.3%; in the assay with SNB-19 CNS it was 66.9%; in the assay with U251 CNS, 49.2%; in the assay with PC-3 prostate it was 27.9%. Also, the growth with SK-MEL-5 melanoma is 45.5%; in the assay on UACC-62 melanoma, 60.6%; with LOX IMVI melanoma, 62.8%; in the assay with SK-MEL-28 melanoma, 92%.
Consider `O=C(c1ccccc1)c1ccc(Cl)c([N+](=O)[O-])c1`, for which the growth is 90% with HCT-15 colon; 83% with HT29 colon; 87.7% in the assay with SNB-75 CNS; 98.5% in the assay on SNB-19 CNS; 97.1% in the assay with U251 CNS; 90.2% with PC-3 prostate. Moreover, the growth in the assay with SK-MEL-5 melanoma is 101%; in the assay on UACC-62 melanoma it was 93.2%; with LOX IMVI melanoma, 37.1%; with SK-MEL-28 melanoma it was 96.8%.
For `CCOc1ccc(-c2nc3ccc(-c4nc5ccc(N6CCN(C)CC6)cc5[nH]4)cc3[nH]2)cc1OCC`, the growth was 63.7% in the assay on HCT-15 colon; 19.4% in the assay on HT29 colon; 6.64% (active) in the assay with SNB-75 CNS; 8.93% (active) in the assay with SNB-19 CNS; 4.64% (active) in the assay on U251 CNS; 17.2% in the assay on PC-3 prostate. For the same molecule, the growth in the assay on SK-MEL-5 melanoma is 8.43% (active); in the assay on UACC-62 melanoma, -14.3% (active); with LOX IMVI melanoma, -74.5% (active); in the assay on SK-MEL-28 melanoma it was -27.2% (active).
Regarding `CC(C)n1nc(C#Cc2cccc(O)c2)c2c(N)ncnc21`, the growth was -11.2% (active) with HCT-15 colon; -17.7% (active) in the assay on HT29 colon; -84.7% (active) with SNB-75 CNS; -21.4% (active) with SNB-19 CNS; -37.1% (active) in the assay on U251 CNS; -11.8% (active) with PC-3 prostate. Moreover, the growth is -91.8% (active) with SK-MEL-5 melanoma, -88.9% (active) with UACC-62 melanoma, -92.4% (active) in the assay with LOX IMVI melanoma and -47.5% (active) in the assay on SK-MEL-28 melanoma.
For the molecule `COc1cc(/C=C/c2nc(Nc3ccc(S(=O)(=O)Nc4cc(C)on4)cc3)c3ccccc3n2)ccc1O`, the growth with HCT-15 colon is 31.8%; in the assay on HT29 colon it was 85.4%; with SNB-75 CNS, 59.7%; in the assay with SNB-19 CNS, 64.3%; in the assay with U251 CNS it was 61.4%; with PC-3 prostate, 80.4%. The growth with SK-MEL-5 melanoma was 52.6%; in the assay with UACC-62 melanoma, 46.6%; with LOX IMVI melanoma, 59.5%; in the assay with SK-MEL-28 melanoma it was 74%.
In the case of `CCOC(=O)C1C(=O)C=C(c2cnccn2)CC1c1ccc(OC)c(OC)c1` (stereo not given), the growth in the assay with HCT-15 colon was 98.9%; in the assay on HT29 colon, 93.1%; with SNB-75 CNS, 105%; in the assay with SNB-19 CNS, 102%; in the assay on U251 CNS it was 99.5%; in the assay with PC-3 prostate, 70.4%. In addition, the growth in the assay with SK-MEL-5 melanoma is 103%; with UACC-62 melanoma, 101%; with LOX IMVI melanoma, 100%; in the assay on SK-MEL-28 melanoma, 102%.
Turning to `N#Cc1c(N)n2c(nc1=Nc1ccc(Cl)cc1)sc1cc(Cl)ccc12`, the growth with HCT-15 colon is 96.2%; in the assay with HT29 colon it was 33.4%; in the assay with SNB-75 CNS it was 21.1%; in the assay on SNB-19 CNS, 75.5%; in the assay with U251 CNS it was 71%; in the assay on PC-3 prostate, 62.5%. For the same molecule, the growth in the assay on SK-MEL-5 melanoma was 61.1%; in the assay on UACC-62 melanoma, 63.4%; in the assay on LOX IMVI melanoma, 79.7%; in the assay with SK-MEL-28 melanoma it was 57.6%.
`Cc1nc(Nc2ccc(S(=O)(=O)Nc3cc(C)on3)cc2)c2ccccc2n1`: the growth was 99.1% with HCT-15 colon; 98.6% with HT29 colon; 83.2% with SNB-75 CNS; 110% with SNB-19 CNS; 101% in the assay with U251 CNS; 96.9% in the assay with PC-3 prostate. Moreover, the growth in the assay with SK-MEL-5 melanoma is 99.7%; in the assay with UACC-62 melanoma, 98.2%; in the assay on LOX IMVI melanoma, 102%; in the assay on SK-MEL-28 melanoma, 110%.
As to `O=C(Nc1cccc2[nH]c(C(F)(F)F)nc12)c1cc(Cl)ccc1Cl`, the growth in the assay on HCT-15 colon was 29.2%; in the assay on HT29 colon it was 52.1%; in the assay with SNB-75 CNS, 75.6%; in the assay on SNB-19 CNS, 32.3%; in the assay with U251 CNS, 15.8%; in the assay with PC-3 prostate it was 15.5%. In addition, the growth is -47.5% (active) in the assay on SK-MEL-5 melanoma, 20.5% in the assay on UACC-62 melanoma, 38.1% in the assay with LOX IMVI melanoma and 44.3% in the assay with SK-MEL-28 melanoma.
`C[C@@H]1CC[C@@H]2[C@@H]1[C@H](OC(=O)/C=C/c1ccccc1)[C@]1(CCCOCCOCCOCCOC(=O)CCCC[C@@H]3SC[C@@H]4NC(=O)N[C@@H]43)C[C@@H](OC(=O)CO)[C@@]2(C)O1`: the growth in the assay on HCT-15 colon was 106%; with HT29 colon, 98.1%; in the assay with SNB-75 CNS it was 88.8%; in the assay on SNB-19 CNS it was 106%; in the assay on U251 CNS, 105%; in the assay with PC-3 prostate, 97.7%. Besides, the growth is 105% in the assay with SK-MEL-5 melanoma, 102% with UACC-62 melanoma, 106% with LOX IMVI melanoma and 108% in the assay with SK-MEL-28 melanoma.
`N#Cc1cccc(-c2nc3ccccn3c2NCCN2CCOCC2)c1`: the growth in the assay on HCT-15 colon was 105%; in the assay with HT29 colon, 92.8%; in the assay with SNB-75 CNS, 71.1%; in the assay with SNB-19 CNS it was 100%; in the assay with U251 CNS it was 98.2%; with PC-3 prostate, 89.5%. Also, the growth with SK-MEL-5 melanoma was 104%; in the assay on UACC-62 melanoma it was 95.5%; with LOX IMVI melanoma, 92.5%; with SK-MEL-28 melanoma, 107%.
Take `O=C1Nc2ccc(Cl)cc2/C1=N/N=C/c1c[nH]c2ccccc12`: the growth with HCT-15 colon is 66.9%; in the assay with HT29 colon it was 86.9%; with SNB-75 CNS, 58.1%; with SNB-19 CNS, 86.3%; in the assay on U251 CNS it was 70.9%; in the assay with PC-3 prostate, 93.8%. The growth in the assay on SK-MEL-5 melanoma is 87.7%; in the assay with UACC-62 melanoma, 43.1%; with LOX IMVI melanoma it was 74%; in the assay on SK-MEL-28 melanoma, 102%.
For `CCNCCNc1cc(-c2ccc(Cl)cc2)c(C#N)c2nc3ccccc3n12`, the growth is -78.5% (active) with HCT-15 colon; -32.2% (active) in the assay on HT29 colon; -76.6% (active) with SNB-75 CNS; 36% with SNB-19 CNS; -53.2% (active) in the assay on U251 CNS; 27.2% in the assay with PC-3 prostate. Moreover, the growth with SK-MEL-5 melanoma was -99.4% (active); in the assay with UACC-62 melanoma, -82.7% (active); in the assay on LOX IMVI melanoma, -77.4% (active); in the assay on SK-MEL-28 melanoma, -90.2% (active).
For the molecule `CCN(CC)CCCC(C)NCc1ccccc1` (stereo not given), the growth with HCT-15 colon is 101%; in the assay with HT29 colon, 83.4%; in the assay on SNB-75 CNS it was 99.8%; in the assay with SNB-19 CNS, 101%; in the assay with U251 CNS, 99.2%; in the assay on PC-3 prostate, 91.2%. For the same molecule, the growth in the assay with SK-MEL-5 melanoma is 108%; in the assay with UACC-62 melanoma it was 97.5%; with LOX IMVI melanoma it was 100%; in the assay with SK-MEL-28 melanoma, 102%.
For the molecule `COc1cc(C(=O)/C=C/c2c(-c3ccc(F)cc3)nc3ncccn23)cc(OC)c1OC`, the growth is 43.5% with HCT-15 colon; 38.2% in the assay with HT29 colon; 59.2% in the assay on SNB-75 CNS; 88.2% in the assay on SNB-19 CNS; 48.2% with U251 CNS; 47% in the assay with PC-3 prostate. Also, the growth with SK-MEL-5 melanoma is 30.5%; in the assay on UACC-62 melanoma, 52.2%; in the assay with LOX IMVI melanoma, 36.4%; in the assay on SK-MEL-28 melanoma, 49.2%.
For the molecule `Clc1ccc2[nH]c3c(NCCCN4CCOCC4)ncnc3c2c1`, the growth in the assay on HCT-15 colon is 84.1%; with HT29 colon it was 18.6%; in the assay on SNB-75 CNS, 85%; in the assay on SNB-19 CNS, 92.9%; in the assay with U251 CNS it was 69.6%; with PC-3 prostate, 75.6%. Further, the growth with SK-MEL-5 melanoma was 67%; in the assay with UACC-62 melanoma, 80.1%; in the assay on LOX IMVI melanoma, 64.5%; in the assay with SK-MEL-28 melanoma, 91.2%.
In the case of `O=C1CSC(c2ccccc2Cl)N1c1nnc(Cn2cnnc2)o1` (stereo not given), the growth with HCT-15 colon was 27.6%; with HT29 colon it was 22.2%; in the assay on SNB-75 CNS, 50.2%; in the assay with SNB-19 CNS it was 64.5%; with U251 CNS, 32.7%; in the assay on PC-3 prostate, 71.2%. Besides, the growth was 23.7% with SK-MEL-5 melanoma, 38.6% in the assay on UACC-62 melanoma, 62.5% in the assay on LOX IMVI melanoma and 58.7% with SK-MEL-28 melanoma.
As to `Cc1cc(C(c2ccccc2)c2ccccc2)ccc1NS(=O)(=O)c1ccccc1`, the growth was 96.3% in the assay on HCT-15 colon; 89.3% in the assay on HT29 colon; 95.4% in the assay on SNB-75 CNS; 101% in the assay on SNB-19 CNS; 94.6% in the assay with U251 CNS; 83.6% in the assay with PC-3 prostate. Also, the growth with SK-MEL-5 melanoma is 94.8%; with UACC-62 melanoma, 85.2%; with LOX IMVI melanoma it was 87.7%; in the assay on SK-MEL-28 melanoma, 112%.
In the case of `CS(=O)(=O)c1ccc(-c2[nH]c3ccc(F)cc3c2/C=N/O)cc1`, the growth with HCT-15 colon was 98.4%; in the assay on HT29 colon, 93.7%; with SNB-75 CNS, 69.2%; in the assay on SNB-19 CNS, 103%; with U251 CNS, 91.2%; with PC-3 prostate, 79.4%. Besides, the growth in the assay on SK-MEL-5 melanoma was 103%; in the assay with UACC-62 melanoma, 91.2%; with LOX IMVI melanoma it was 95.3%; in the assay on SK-MEL-28 melanoma, 108%.
In the case of `N=C(N)c1ccc(-c2ccc(-c3ccc(Cl)cn3)s2)cc1`, the growth in the assay with HCT-15 colon was -46% (active); in the assay on HT29 colon, 0.247% (active); in the assay on SNB-75 CNS, 62%; in the assay on SNB-19 CNS it was 65.7%; with U251 CNS, -24.7% (active); with PC-3 prostate it was 56.3%. In addition, the growth in the assay with SK-MEL-5 melanoma was 70.5%; in the assay with UACC-62 melanoma it was 89.7%; in the assay with LOX IMVI melanoma it was -82.1% (active); with SK-MEL-28 melanoma, 76.4%.
